Data on 46 compounds can be found in PubChem BioAssay AID2685 (National Center for Advancing Translational Sciences (NCATS), 2010).

About 2,100 (0.66%) of roughly 320,000 compounds were called active. Another 53% or so got no clear call; they are omitted. Calls follow the shape of the dose curve; as a rule, active = well fitted inhibition curve with a large enough effect in the signal ratio, with a control signal flat (not every such curve was filed as active); inconclusive = small, poorly fitted or top-dose-only effect, or effect the other way, or a change in a side signal; inactive = flat fitted curve, though single readings scatter; the % refers to the signal ratio. For the sample, actives were picked, then their nearest neighbours and some compounds at random.
Potency is read from the fitted curve at half-maximal effect.

The test can be described thus: qHTS Assay for Lipid Storage Modulators in Drosophila S3 Cells.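 As to cell number change: cells counted by Cell Tracker Red CMTPX staining in the red channel.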 As to lipid storage change, negative = inhibition: % is scaled to controls: 0 for no effect and ±100 for the full control effect. The note with it: BODIPY lipid droplet fluorescence, 18-24 h, cells fed with added oleic acid; cell number change: measured here: cell count max response; series mostly up to 46.1 µM; lipid storage change, negative = inhibition: at the top concentration. The essentials: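 Laser-scanning cytometry quantifies lipid droplet accumulation (500–530 nm total intensity; droplet/cell object ratio) in oleic acid-fed (400 uM added) Drosophila S3 cells treated with a concentration series. 20 uM Triacsin C defined 100% inhibition.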
For the compound `Cn1nnnc1SCC(=O)Nc1ccc(Cl)c(S(=O)(=O)N2CCOCC2)c1`, the “lipid storage change, negative = inhibition” value was -1.86% (inactive) and the cell number change came to 21.3%.
`COc1ccc(OCCCCOc2ccccc2Cl)cc1`: the outcome was inactive and the cell number change stood at 0.395%.
Turning to `CCOC(=O)C1CCN(CCC(=O)Nc2ccc(Br)c(C)c2)CC1`, the “lipid storage change, negative = inhibition” value is -7.09% (inactive) and the cell number change was 0.794%.
For `CCc1[nH]nc(C(=O)N2CCCC(Nc3cccc(F)c3)C2)c1C` (centres undefined), in that order: 22.4% (inactive) and 0.697%.
For the compound `CCN1C(=O)[C@H]2[C@@H](c3ccc(-c4ccc5c(c4)OCO5)cc3)N3CCC[C@@]3(C(=O)OC)[C@H]2C1=O`, the “lipid storage change, negative = inhibition” value is 13.4% (inactive) and the cell number change was -27.4%.
As for `O=CN1CCN(C(=O)c2ccccc2Cl)CC1`, the Potency was 16.4 µM (active) and the cell number change is -3.9%.
Regarding `O=C(c1ccc([N+](=O)[O-])o1)N1CCN(Cc2ccccc2)CC1`, the Potency was 25.9 µM (active) and the cell number change is -14.3%.
For `COC(=O)c1c(NC(=O)CN2CCCC(C)C2)c2c(C)cccc2n1C` (centres undefined), in that order: 3.26 µM (active) and -24.5%.
As to `Cc1cc(C)n2nc(C(=O)NNC(=O)c3ccccc3)nc2n1`, the “lipid storage change, negative = inhibition” value was 9.61% (inactive) and the cell number change was 14%.
As for `N#CC1=C(Nc2ccccc2)SC=C(c2ccc(Cl)c(Cl)c2)N=C1N1CCOCC1`, the “lipid storage change, negative = inhibition” value was 6.25% (inactive) and the cell number change worked out at -15.3%.
On to `Cc1ccc(S(=O)(=O)c2nc(-c3ccccc3Cl)oc2NCCCN2CCOCC2)cc1`, for which the result was inactive.
For `O=C(NCC1CCCCC1)c1cccc(S(=O)(=O)N2CCCC2)c1`, the “lipid storage change, negative = inhibition” value was 6.69% (inactive) and the cell number change is 3.1%.
For `CCOC(=O)c1cc(C)n(S(=O)(=O)c2ccc(C)cc2)c1C`, the “lipid storage change, negative = inhibition” value was -11.4% (inactive) and the cell number change amounted to -10.7%.
Consider `COc1ccccc1/C=C/c1onc(C)c1S(=O)(=O)N1CCC(C(=O)NC2CCCCCC2)CC1`, for which the compound was called inactive and the cell number change was -0.659%.
As to `CCOc1ccc(-c2ccc(/C=C3/C(=N)N4C=CSC4=NC3=O)o2)c([N+](=O)[O-])c1`, the “lipid storage change, negative = inhibition” value is -13.3% (inactive) and the cell number change was 4.83%.
As to `O=C(O)CN1C(=O)SC(Nc2ccccc2)C1=O` (centres undefined), the “lipid storage change, negative = inhibition” value is 5.61% (inactive) and the cell number change was found to be 7.54%.
For `OC(COc1ccccc1)CN1CCOCC1` (centres undefined), in that order: 0.356% (inactive) and 9.9%.
For `N#Cc1ccc(OCC(=O)N/N=C/C2CC=CCC2)cc1` (centres undefined), in that order: -10.4% (inactive) and 18.8%.
The matching figures for `CCOc1ccccc1NC(=S)NC1CC2CCC1C2` (centres undefined): 8.44% (inactive) and 6.16%.
In the case of `CC(C)(C)c1nc(CN2CCCCC2)cc(CN2CCCCC2)c1O`, the Potency is 20.6 µM (active) and the cell number change is -1.12%.
`O=S(=O)(Nc1ccc(Cc2ccncc2)cc1)c1ccc(Cl)cc1`: the “lipid storage change, negative = inhibition” value is 5.23% (inactive) and the cell number change turned out to be 4.35%.
On to `CCn1c(SC)nc2cc(S(=O)(=O)N3CCCCC3)ccc21`, for which the “lipid storage change, negative = inhibition” value was 1.06% (inactive) and the cell number change was -3.03%.
Consider `Cc1cnc2cc([N+](=O)[O-])ccc2n1`, for which the “lipid storage change, negative = inhibition” value is -3.52% (inactive) and the cell number change is 9.36%.
Regarding `CC12CCC(C(=O)Nc3ccccc3)(C(Br)C1=O)C2(C)C` (centres undefined), the “lipid storage change, negative = inhibition” value was -1.99% (inactive) and the cell number change is -7.13%.
The matching figures for `COc1ccc2c(c1)C(C)=CC(C)(C)N2C(=O)C(C)N1C(=O)c2ccccc2C1=O` (centres undefined): 5.97% (inactive) and 1.95%.
As for `CN(CCCC1CCCC1)C(=O)c1cc(COc2c(F)cccc2F)on1`, the Potency was 5.8 µM (active) and the cell number change was -27.2%.
Regarding `Cc1ccc(Cn2nnc3c(=O)[nH]c(C4CCN(S(=O)(=O)c5ccc(F)cc5)CC4)nc32)cc1`, the compound was called inactive and the cell number change was 8.95%.
For `O=C(O)c1ccc2nc(-c3ccccc3)c(-c3ccccc3)nc2c1`, in that order: “inactive” and -2.52%.
On to `CCCN(CC1CC1)C(=O)COC(=O)c1oc2c(F)cccc2c1C`, for which the Potency is 1.64 µM (active) and the cell number change amounted to 1.1%.
Take `CN(C)S(=O)(=O)c1cccc(COC(=O)CCNC(=O)c2ccc([N+](=O)[O-])cc2)c1`: the Potency was 2.31 µM (active) and the cell number change is 9.78%.
As for `Cc1ccc(OCCOC(=O)c2cc(S(=O)(=O)N3CCCCC3)ccc2N2CCOCC2)cc1`, the Potency is 5.17 µM (active) and the cell number change was -27%.
On to `COc1ccc(C2=NOC(C(=O)Nc3ccc4c(c3)OCO4)C2)cc1` (centres undefined), for which the “lipid storage change, negative = inhibition” value was -25.4% (inactive) and the cell number change is 14.2%.
The matching figures for `OC1(CN2CCOCC2)C2CN3CCN(C2)CC1(c1ccccc1)C3` (centres undefined): 5.96% (inactive) and 10%.
With `COc1cc([N+](=O)[O-])ccc1NC(=O)CC1SC(=Nc2ccc(F)cc2)N(CCC2=CCCCC2)C1=O` (centres undefined), the Potency was 23.1 µM (active) and the cell number change is -22.5%.
For the compound `COc1cccc(CN2C(=O)C(C)N(C(=O)c3ccccc3)c3ccccc32)c1` (centres undefined), the “lipid storage change, negative = inhibition” value was -3.54% (inactive) and the cell number change was -9.22%.
`CN(CC(=O)Nc1ccc(Cl)cc1)CC(=O)Nc1ccc(C(N)=O)cc1`: the “lipid storage change, negative = inhibition” value was 0.257% (inactive) and the cell number change was -11%.
For `CCN(Cc1ccccc1)c1ccc(/C=N/NC(=S)NC(C)C)cc1`, in that order: -15.2% (inactive) and -13%.
For `O=C(COC(=O)c1ccccn1)Nc1ccccc1Cl`, in that order: -3.35% (inactive) and -8.3%.
With `O=C(c1ccccc1C(=O)N1CCN(c2ccc(F)cc2)CC1)N1CCN(c2ccc(F)cc2)CC1`, the Potency is 2.59 µM (active) and the cell number change is -27%.
Take `COc1ccccc1/C=c1\sc2nc(-c3ccccc3OC)nn2c1=O`: the “lipid storage change, negative = inhibition” value is -3.78% (inactive) and the cell number change was -6.9%.
As for `COc1ccc(C(=O)NNC(=O)CCCCC(=O)NNC(=O)c2ccc(OC)cc2)cc1`, the outcome was inactive and the cell number change is -8.93%.
Take `O=C(Cn1cnc2c(cnn2-c2ccccc2)c1=O)N1CCOCC1`: the “lipid storage change, negative = inhibition” value was -9.53% (inactive).
With `CCOc1ccccc1N1C(=O)c2ccc(C(=O)Nc3cccnc3)cc2C1=O`, the compound was called inactive.
On to `CNC(=O)/C(C#N)=C/c1c(N2CCCCCC2)nc2ccccn2c1=O`, for which the “lipid storage change, negative = inhibition” value is 8.81% (inactive) and the cell number change came out at 0.926%.
For the compound `C#CCOCCOCCOCCNc1nc(N2CCN(C(=O)[C@H](CCC(=O)O)n3cc(C(N)CO)nn3)CC2)nc(N2CCN(C(=O)[C@H](Cc3cc4ccccc4[nH]3)n3cc(C(N)[C@H](C)CC)nn3)CC2)n1` (some centres undefined), the compound was classed as inactive and the cell number change is 10.5%.
As to `N#Cc1c(-c2ccccc2)cc(-c2ccc3c(c2)OCO3)[nH]c1=O`, the Potency is 8.2 µM (active) and the cell number change is -26.7%.
